# From article PMC4336329 (PLoS ONE, 2015)
# The whole screen tested about 310,000 compounds, of which about 14,000 (4.5%) showed an effect of 50% or more. Effects have a minus sign here. The sample holds strong results, similar compounds and a random draw of the others, so the mix is not that of the screen.
# Biological target: human ether-à-go-go-related gene (hERG) potassium channel (human, UniProt Q12809)
# Experiment: primary screen, population patch clamp on CHO cells stably expressing hERG; higher = less effect of the substance
# 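Note: peak tail current of the secondary pulse compared with the same well before compound.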
# Chain of human ether-à-go-go-related gene (hERG) potassium channel (Q12809 whole entry, looked up): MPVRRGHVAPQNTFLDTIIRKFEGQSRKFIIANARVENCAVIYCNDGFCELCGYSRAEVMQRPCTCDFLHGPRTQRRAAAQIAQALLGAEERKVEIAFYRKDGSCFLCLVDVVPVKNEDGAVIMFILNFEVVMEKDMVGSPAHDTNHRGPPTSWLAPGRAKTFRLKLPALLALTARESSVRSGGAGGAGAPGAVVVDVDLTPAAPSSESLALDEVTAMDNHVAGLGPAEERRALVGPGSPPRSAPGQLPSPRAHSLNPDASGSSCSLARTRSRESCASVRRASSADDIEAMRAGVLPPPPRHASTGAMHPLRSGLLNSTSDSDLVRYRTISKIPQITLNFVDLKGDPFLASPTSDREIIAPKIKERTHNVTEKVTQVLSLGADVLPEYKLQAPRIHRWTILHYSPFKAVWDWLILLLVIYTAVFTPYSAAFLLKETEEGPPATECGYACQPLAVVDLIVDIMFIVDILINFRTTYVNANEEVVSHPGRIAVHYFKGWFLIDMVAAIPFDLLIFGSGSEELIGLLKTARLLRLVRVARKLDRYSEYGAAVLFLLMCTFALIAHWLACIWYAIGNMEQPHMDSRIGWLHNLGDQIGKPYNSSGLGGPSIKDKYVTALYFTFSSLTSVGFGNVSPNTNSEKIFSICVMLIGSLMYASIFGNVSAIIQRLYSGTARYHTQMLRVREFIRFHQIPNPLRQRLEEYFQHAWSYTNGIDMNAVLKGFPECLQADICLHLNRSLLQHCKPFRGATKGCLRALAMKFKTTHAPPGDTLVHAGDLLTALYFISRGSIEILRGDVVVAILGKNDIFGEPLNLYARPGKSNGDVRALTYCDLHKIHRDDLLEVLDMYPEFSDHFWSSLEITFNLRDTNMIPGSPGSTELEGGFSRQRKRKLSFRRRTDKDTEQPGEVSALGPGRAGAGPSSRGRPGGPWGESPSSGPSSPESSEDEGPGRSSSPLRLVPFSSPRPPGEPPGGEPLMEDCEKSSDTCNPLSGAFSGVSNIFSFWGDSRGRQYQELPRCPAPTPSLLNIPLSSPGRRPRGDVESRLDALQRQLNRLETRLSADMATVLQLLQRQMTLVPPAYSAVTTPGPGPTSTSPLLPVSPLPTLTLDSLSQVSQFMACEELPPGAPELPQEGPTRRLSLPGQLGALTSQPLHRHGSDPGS
row,SMILES,"hERG current change (%, negative = inhibition) at 10uM [%]"
1,COc1cccc(C(=O)C2CCCN(C(=O)c3ccccc3Cl)C2)c1 (centres unmarked),5.15
2,CCN1CCN(c2ccc(NC(=O)c3ccc(C#N)cc3F)cc2Cl)CC1,-72.1
3,O=C(Nc1cccc(F)c1)/C(=C\c1cccnc1)NC(=O)c1ccco1,-22.4
4,Cl.c1ccc2c(NCC3CCCO3)nc(N3CCCCC3)nc2c1 (centres unmarked),-72.9
5,Fc1ccc(-c2csc(-c3ccc(C4SCCS4)cc3)n2)cc1F,4.89
6,Cc1ccc(CN2CCC(NC(=O)c3ccccc3)CC2)cc1,-75
7,O=C(O)CCS(=O)(=O)c1cc(Br)cc2c1N(C(=O)C1CC1)CC2,9.39
8,CC(=O)Nc1ccc(S(=O)(=O)NCCCN2CCOCC2)cc1,16
9,O=C1CC2(CCN(C(=O)c3ccccc3F)CC2)Oc2ccccc21,-73.2
10,O=[N+]([O-])c1ccc(Cc2nnc(-c3ccc(F)cc3)o2)cc1,-57.2
11,COc1ccc(CCC(=O)NCCS(=O)(=O)N2CCN(c3ccccc3)CC2)cc1,-36.6
12,O=[N+]([O-])c1ccc(N2CCN(c3cccc(Cl)c3)CC2)cn1,-63.2
13,COc1cc(/C=C2/SC(=O)NC2=O)ccc1OC(=O)c1ccco1,-0.00422
14,O=C(NCCc1ccncc1)Nc1cccc(Cl)c1,-3.75
15,COc1ccc(CCNC(=O)COc2ncnc3cc([N+](=O)[O-])ccc23)cc1,-16.5
16,COc1cc(OC)cc(OC(=O)C2CCN(C(=O)c3ccc(F)cc3)CC2)c1,-7.47
17,Cn1c(=O)n(CCc2ccccc2)c(=O)c2c1nc1n2CCN1Cc1ccco1,-55.5
18,COc1ccc(CC(=O)Nc2ccc(C#N)c(Cl)c2)cc1S(=O)(=O)N1CCOCC1,-68.1
19,COc1ccccc1CNC(=O)c1cccc(N(C)C)c1,-2.52
20,Cc1c(C(=O)NCCN2CCOCC2)sc2nc(-c3ccc(F)cc3)cn12,-23.6
21,CCCc1nc(SCc2cccnc2)c2c(=O)n(C)c(=O)n(C)c2n1,-57.3

row,SMILES,"hERG current change (%, negative = inhibition) at 10uM [%]"
1,Cc1cc(C)n(Cc2ccc(C(=O)Nc3ccc(Br)cc3C)o2)n1,-19.4
2,CC(=O)N1CCC2(CC1)C(C#N)=C(N)Oc1n[nH]c(C)c12,15.5
3,COc1cccc(C(=O)NC23CC4CC(CC(C4)C2)C3)c1,2.17
4,COc1ccc(C(=O)N2CCN(c3ccc(N4CCOCC4)nn3)CC2)cc1OC,8.55
5,Cc1nc(SCCOc2ccccc2F)[nH]c(=O)c1Cc1ccccc1,46.9
6,O=C(c1ccco1)N1CCCN(Cc2nc(Cc3ccccc3)no2)CC1,-25.8
7,O=S(=O)(Cc1cc(-c2ccccc2)no1)c1ccccc1,-2.75
8,COc1cc2c(cc1C1NC(=S)NC(C)=C1C(N)=O)CCCC2 (centres unmarked),9.6
9,CN1CCN(C(=O)CSc2nc(-c3cccs3)ccc2C#N)CC1,-4.44
10,COC(=O)C1=C(c2ccc(OC)c(OC)c2)C[C@@H]2CC[C@H]1N2C(=O)NCC1CC1,15.1
11,COc1ccc(CCC(=O)Nc2ncc(C)s2)cc1OC,16.2
12,O=C1c2ccccc2S(=O)(=O)c2cc(C(=O)N3CCN(c4ccccc4)CC3)ccc21,-25
13,CCOc1ccc(N2CC(C(=O)Nc3ccc(F)cc3F)CC2=O)cc1 (centres unmarked),-3.45
14,Cc1ccc(NC(=O)CCN2CCC(C)CC2)cc1.Cl,18.6
15,Cc1csc(C2=C(O)CN(CCc3ccccc3)C2=N)n1,1.95
16,Cc1ccn2c(C(=O)N/N=C\c3ccccc3[N+](=O)[O-])c(C)nc2c1,-27.2
17,CC(=O)c1ccc(NC(=O)N2CCc3ccccc3C2)cc1,-0.383
18,CCn1c(=S)sc2c(=O)n(CC(=O)Nc3cccc(Cl)c3)c(C)nc21,6.27
19,Cn1c(=O)oc2cc(S(=O)(=O)NCCC(=O)NCCc3ccccc3)ccc21,1.29
20,Cc1ccc(C(=O)c2coc3ccc(O)c(CN4CCN(C)CC4)c23)cc1,-51.2
